Reference: PMC12864922, “TDP-43 directly inhibits mRNA accumulation in neurites through modulation of mRNA stability”
In all, about 9,900 sequences were measured (“r (bound/input frequency ratio)”: median about 0.7, highest 2% from about 6.5 on). For the sample, the highest values were picked, then their nearest neighbours and some sequences at random.

B1: ENSMUSG00000061578.1096|Ksr2 (ssRNA)
RNA: GGGAGUUCUACAGUCCGACGAUCGCUUCGAUAUCCGCAUGCUAAGAAGGCUGGGGGAGCUUUCAGGGGUGUGGCCAGUUAUGUACAGAUGUGAAGCUGAGGUCUGAAGGAAAUGGAGGAAGUAGGAAGAUCAGACUGGUUGAAUUAGAAGUCUGUCACUCUAGGUGCUAAGUGACCUUGGACCCAGUCAGUUCUUGGAUUUCUGUUGUAGCCCAGGCUAGCCUCGAACCCUUGAUCCUCCUGUUCCUGGUAGAGAAACAGCCACUAAAUGGUGGGAUAGAAUGUGACUGCUCUAUCCCCGAUCCUCUUGCGGUCGCACUAGUGUGGAAUUCUCGGGUGUCAAGG
B2: ENSMUSG00000029636.193|Wasf3 (ssRNA)
RNA: GGGAGUUCUACAGUCCGACGAUCGCUUCGAUAUCCGCAUGCUAAGCCAGUUGCCCGGGCAGAGACCUGACUUCCCCUCUCCUGCCCUGAUCCUUUUUACCAAAUGGCGAUUCCAUAGUCCUGGCUGAGGCAGGGGCUCAAAGUCCAGUGUCUGCUUUGCAAUUCUGGAAGGACAGCUGCUUAUUUAAAUAAGUCUGUGAUAUCCGCAGGCUUGGGUUACAGGGAGGACCUUGCAGAGGGACCAGGACACUGCCUUCCCUUAGGUGCAUUAUUUACGUGGCCUGCAGCUCUUAAUAUCUCUCACCUCUUGCGGUCGCACUAGUGUGGAAUUCUCGGGUGUCAAGG
B3: ENSMUSG00000058297.30|Spock2 (ssRNA)
RNA: GGGAGUUCUACAGUCCGACGAUCGCUUCGAUAUCCGCAUGCUACAGGCAACUUAGCAAAUGGAUCCGGAAGUCAGUGCGGAGGACCCUGGCUCCAGUGGGGGAGGACUGGGGAGUGUGGCUUGUGUGUAUGUGUGAUAUGAGAUGUGUGUGUAUGAUGUGAGAUGUGAGUGUGUGAUGUGAGAUGUGUGUAUGUGAGAUGUGUGUGUGUGUGUGUGUGUGUGUGAUGUGAGUCACCCAAAGGUCCCUAUGUUAUUGAUUUUCAAAUGCACACUUUCACACACAAGGAUACACUAACAGACCAACUCUUGCGGUCGCACUAGUGUGGAAUUCUCGGGUGUCAAGG
B4: ENSMUSG00000058297.31|Spock2|65:69;73:86;95:106;120:126;135:144;150:175 (ssRNA)
RNA: GGGAGUUCUACAGUCCGACGAUCGCUUCGAUAUCCGCAUGCUAACUUAGCAAAUGGAUCCGGAAGUCAGUGCGGAGGACCCUGGCUCCAGUGGGGGAGGACUGGGGACACACGCUACACACAUACACACAUAUGAGAACACACACAUACAUGUGAGAUGUGACACACACAUGUGAGAACACACAUACUGAGAACACACACACACACACACACACACACAUGUGAGUCACCCAAAGGUCCCUAUGUUAUUGAUUUUCAAAUGCACACUUUCACACACAAGGAUACACUAACAGACCAAAAUCAACUCUUGCGGUCGCACUAGUGUGGAAUUCUCGGGUGUCAAGG
B5: ENSMUSG00000058297.31|Spock2 (ssRNA)
RNA: GGGAGUUCUACAGUCCGACGAUCGCUUCGAUAUCCGCAUGCUAACUUAGCAAAUGGAUCCGGAAGUCAGUGCGGAGGACCCUGGCUCCAGUGGGGGAGGACUGGGGAGUGUGGCUUGUGUGUAUGUGUGAUAUGAGAUGUGUGUGUAUGAUGUGAGAUGUGAGUGUGUGAUGUGAGAUGUGUGUAUGUGAGAUGUGUGUGUGUGUGUGUGUGUGUGUGAUGUGAGUCACCCAAAGGUCCCUAUGUUAUUGAUUUUCAAAUGCACACUUUCACACACAAGGAUACACUAACAGACCAAAAUCAACUCUUGCGGUCGCACUAGUGUGGAAUUCUCGGGUGUCAAGG
B6: ENSMUSG00000058297.30|Spock2|71:75;79:92;101:112;126:132;141:150;156:181 (ssRNA)
RNA: GGGAGUUCUACAGUCCGACGAUCGCUUCGAUAUCCGCAUGCUACAGGCAACUUAGCAAAUGGAUCCGGAAGUCAGUGCGGAGGACCCUGGCUCCAGUGGGGGAGGACUGGGGACACACGCUACACACAUACACACAUAUGAGAACACACACAUACAUGUGAGAUGUGACACACACAUGUGAGAACACACAUACUGAGAACACACACACACACACACACACACACAUGUGAGUCACCCAAAGGUCCCUAUGUUAUUGAUUUUCAAAUGCACACUUUCACACACAAGGAUACACUAACAGACCAACUCUUGCGGUCGCACUAGUGUGGAAUUCUCGGGUGUCAAGG
B7: ENSMUSG00000031028.17|Tub|206:210 (ssRNA)
RNA: GGGAGUUCUACAGUCCGACGAUCGCUUCGAUAUCCGCAUGCUACUCUGUCCAGCUUUGACAGCAAGCUGGCCUGCGAGUAGAGGCCCCCCACUGCCUUUAGGUGGCCCAGUCCGGAGUGGAGCUUGCCUGCCUGCCAAGACAGCCCUGCCUACCCUCUGUUCAUAGGCCCUCUAUGGGCUUUCUGGCCUUACCAACCAGAGACUGGCUGCUCUGCCUCUGCUGCUGAAGCAGGGGGGACAGCAAAUGGCAUACACAGGAGAAGAAUAUUUCUGUGCCCCAAGGUCAACACACAUGCCCAGUCCCUCUUGCGGUCGCACUAGUGUGGAAUUCUCGGGUGUCAAGG
B8: ENSMUSG00000031028.285|Tub (ssRNA)
RNA: GGGAGUUCUACAGUCCGACGAUCGCUUCGAUAUCCGCAUGCUAUGCAGGUAAGGAGGCUGGAUUGAUGUAAAUGGAAGUAGUACUUUAAGAAAGCUCUAGAUUUCCCAGGUUGGACACUCGACGAAAGGCACACCUGCUGCAGCAGGUUCUGACACACCUGAGCCAUACAUUGCCAUCAGAGAACCCUCAGCGAGGUAGCCUUUGUUUACAGUCUAGUUUCUAGAGGGCAGUAGGACUUCCAUGCUGGGGCUGGCCUAUCUCCUGAUGAAAGAUUACAGUGCCAUCUCCUUCCCAUAGUUCUGCUCUUGCGGUCGCACUAGUGUGGAAUUCUCGGGUGUCAAGG
B9: ENSMUSG00000061578.738|Ksr2 (ssRNA)
RNA: GGGAGUUCUACAGUCCGACGAUCGCUUCGAUAUCCGCAUGCUAUUGUCUAAGGCUGUGGGUUUUAAAUACCUGCUGCAGGCCUCCCAUCUCUGGCUCUUUGUUUCCACUCUGGCCCAAGUUUGAGUCUCCAUAUGGGCCCUUCCUGUCCUCAUGCCCUGCCUGUCUUCAUUCCACCCAUCCACCCUCCUAAGGAUUGGUCUUGUUCCGAGAGUGAUCCUGGUAACGCCAAGCCUCCCUCUGCCCCUGUGUUGGCUUCUGUGACGGACUACCACACACCAAGAGGUUUUUCACAGUGAAGAUGUCUCUUGCGGUCGCACUAGUGUGGAAUUCUCGGGUGUCAAGG
B10: ENSMUSG00000061578.1348|Ksr2 (ssRNA)
RNA: GGGAGUUCUACAGUCCGACGAUCGCUUCGAUAUCCGCAUGCUACUCUUCCUCCUGUCCCACAGCCCCCAGGUCAGAGCCAAGCGCAUCAUCUGCAGCACACAUGUCUGUCUCCACAGGCAAGCAACCUUGCCAAGGCAGGCCAGACAGGACAGCCCAGCUUCCCACUCCAGACAUGUUGUUCUUACAUCUCUGACCCAGUGAUCUUUCUAGGGGUCUGUCACAUGUCCCAACAGGUGGACAGCUCUCCAAGUCACCAACCUGAGGAAAAUAUCCCUCCUUGUAAAAAGGCUUUCUCUUUGUAACUCUUGCGGUCGCACUAGUGUGGAAUUCUCGGGUGUCAAGG
B11: ENSMUSG00000029028.239|Lrrc47 (ssRNA)
RNA: GGGAGUUCUACAGUCCGACGAUCGCUUCGAUAUCCGCAUGCUAGUGCGAGAGCCGUUAGCUGUCAGAACUAGUGAAGCUCCAGGCUCCUCGUGGCAGACCCUGGACAACGCUGGUAGCUGUUCUCCAUGAGACACGGCUGCUCACAGGUCCCUUUGAGUGGCUGUGGCAAGUACUCACCUACUAAGUGUUUAGGGUGGAGCUAUCCUGUGCUCACCCUGUCUCCCCCCAGUUCCUGCUGUUCCCUCCAGCCCAGCCCAGCCCAGGUGUGAGAUUCAUUGAGAUUUUUGAAACUGUUUUUACAGCUCUUGCGGUCGCACUAGUGUGGAAUUCUCGGGUGUCAAGG
B12: ENSMUSG00000029028.154|Lrrc47 (ssRNA)
RNA: GGGAGUUCUACAGUCCGACGAUCGCUUCGAUAUCCGCAUGCUAGCUUGUUUCCAGGCACCGUGCUGCCGCCAUGCUCCCAGGGCAGCAUCUGCCUUCCACGGCUGUGCUUGGAACUGUAGUGCUGGUCGUUGUUGGCACAUCUGCGCCUUGGCCAAGGAAGUUAUCUAUGUCCGUGUAGUCCUUUGUAGUCAGACAGAUGCUUCGUGGACUGUGCCUCACACAUGGCCCUGCAGGCUCCAUGUCAGCGUGUCCCACUAUUCAUGUCCCAUCUCUGUGCAUCCUGACUGCGCACAUCCCAUCUCCUCUUGCGGUCGCACUAGUGUGGAAUUCUCGGGUGUCAAGG
B13: ENSMUSG00000061578.113|Ksr2|98:102;184:189;252:256 (ssRNA)
RNA: GGGAGUUCUACAGUCCGACGAUCGCUUCGAUAUCCGCAUGCUACUCCCAUUUUGUAAGAACACUGUUCUAACUCACCUCAUGCCCACGCUACCCUGGGCAACUGGAGAACACCAUAGCGUUUCAGCUGAUGUGACAUUUGCACACACCUUUACCAGUUCACCAUCAUUCAUGGCUUCCCCCAAAGUCCCGAGUCCUGAGAACCGGGGCUGUGGCAAGAGAGUUCUGCACACAUCUCUCUGUGGGGCUAGCAAUGCCGGGGUUAAGUUCUCCCUCGGUGAUGGAGACGGUCCUGGCAUACCAUGCUCUUGCGGUCGCACUAGUGUGGAAUUCUCGGGUGUCAAGG
B14: ENSMUSG00000034801.54|Sos2 (ssRNA)
RNA: GGGAGUUCUACAGUCCGACGAUCGCUUCGAUAUCCGCAUGCUAUCAAUGACCUUGGCCAUAUGUAGUCAUUGACACUGGAAUAGUAUUUGUAAAGGUUUUUAAUUUAUUCAAAAAGACAUAGUAUUUUAGUACUUUUUACAGAAAUGCUACUGAUUAAAUAAGCUCUUAAGAAUUAGUAAACUUGUUGGAUGGCAGUGGCCCACAGCUGUAAUCCCAGCACCCUGGUUGCAGGGGCAGGUGGGCUUCAGGGUUUGAGAGCAGCCUGGUCUACAGAGCAAGUCCCAGGACAGCCAGGGCUACACCUCUUGCGGUCGCACUAGUGUGGAAUUCUCGGGUGUCAAGG
B15: ENSMUSG00000090935.235|Synj2bp (ssRNA)
RNA: GGGAGUUCUACAGUCCGACGAUCGCUUCGAUAUCCGCAUGCUAGGGGACUAGGGGAUCAUAUUCCCUCAUAUAUAAUCAAGACUCAUAUUGAAAAAUGAGUUCUGGAUUGUAAAGAGAACUUACUUUUUCCACUUGCCUGUAAGUCUUUGUCCACAAGUUAAAAACAUACACAGUGCUAAGGAAUGAUCAUAACUGAAACAUUUCAAGAACUAUUAGCAGAGCAUGUAUAUUGAGGAUGGGGAAGUUAGCUUUAAAAGAGAAUGCUCAGUCAGUGACAUUAGGAAAAUAAUGACUGAAGCAAUCUCUUGCGGUCGCACUAGUGUGGAAUUCUCGGGUGUCAAGG

Biological target: TDP-43 (Homo sapiens, UniProt Q13148 1-414)
Test: RNA Bind-n-Seq with designed 260-mer pool; 25 mM Tris-HCl, 150 mM KCl, 3 mM MgCl2, BSA (printed 500 mg/mL), 20 units/mL SUPERase IN; pH not stated; 500 nM RNA pool, 1 h, 4 C; TDP-43 5, 50, 500 nM; high values mean tight binding
Conditions: protein: recombinant; tags: SBP (GST cleaved off with PreScission; pGEX-GST-SBP)
Procedure, shortened: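 Recombinant SBP-tagged TDP-43 at 5, 50 or 500 nM was captured on streptavidin beads, then incubated 1 h at 4 °C with 500 nM of an in vitro-transcribed 260-nt 3′ UTR oligo pool in 25 mM Tris-HCl, 150 mM KCl, 3 mM MgCl2, BSA and SUPERase IN. Bound RNA was washed, eluted with biotin, reverse transcribed, PCR-amplified and sequenced. Binding is R, each oligo's mapped-read-normalized abundance in the bound sample divided by its abundance in input. Duplicates used two independent protein batches.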

Sequence of TDP-43 (Q13148 whole entry): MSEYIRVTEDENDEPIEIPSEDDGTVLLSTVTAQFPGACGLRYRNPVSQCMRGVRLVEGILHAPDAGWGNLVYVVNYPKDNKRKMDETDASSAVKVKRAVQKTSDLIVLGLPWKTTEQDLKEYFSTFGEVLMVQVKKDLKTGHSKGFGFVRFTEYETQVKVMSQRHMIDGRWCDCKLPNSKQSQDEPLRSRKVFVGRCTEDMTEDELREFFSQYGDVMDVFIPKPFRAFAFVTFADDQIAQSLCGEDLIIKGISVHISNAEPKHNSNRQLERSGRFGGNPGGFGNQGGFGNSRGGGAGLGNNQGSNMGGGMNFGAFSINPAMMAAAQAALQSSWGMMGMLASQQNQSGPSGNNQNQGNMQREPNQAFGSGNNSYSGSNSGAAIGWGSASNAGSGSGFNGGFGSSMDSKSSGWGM

Row | Binder | binding signal
1 | B1 | 2.29 R (bound/input frequency ratio)
2 | B2 | 0.437 R (bound/input frequency ratio)
3 | B3 | 8.87 R (bound/input frequency ratio)
4 | B4 | 3.59 R (bound/input frequency ratio)
5 | B5 | 8.63 R (bound/input frequency ratio)
6 | B6 | 2.07 R (bound/input frequency ratio)
7 | B7 | 0.458 R (bound/input frequency ratio)
8 | B8 | 0.881 R (bound/input frequency ratio)
9 | B9 | 1.57 R (bound/input frequency ratio)
10 | B10 | 0.533 R (bound/input frequency ratio)
11 | B11 | 0.716 R (bound/input frequency ratio)
12 | B12 | 1.62 R (bound/input frequency ratio)
13 | B13 | 0.484 R (bound/input frequency ratio)
14 | B14 | 0.356 R (bound/input frequency ratio)
15 | B15 | 0.157 R (bound/input frequency ratio)
